Screening data as filed in PubChem BioAssay.
Most compounds without a hit are left out; they make up all but 11% or so of the library.
12-hLO inh: inhibitors of human 12-lipoxygenase (ALOX12); AID 1452; purified 12-hLO, xylenol orange hydroperoxide absorbance; P18054; 150,000 tested, 0.12% active; Potency, µM (doses to about 57.1 µM), usual class: inhibitors; also: nearly all actives have a fitted effect of over 55% in size
Target sequence (P18054 whole entry, looked up): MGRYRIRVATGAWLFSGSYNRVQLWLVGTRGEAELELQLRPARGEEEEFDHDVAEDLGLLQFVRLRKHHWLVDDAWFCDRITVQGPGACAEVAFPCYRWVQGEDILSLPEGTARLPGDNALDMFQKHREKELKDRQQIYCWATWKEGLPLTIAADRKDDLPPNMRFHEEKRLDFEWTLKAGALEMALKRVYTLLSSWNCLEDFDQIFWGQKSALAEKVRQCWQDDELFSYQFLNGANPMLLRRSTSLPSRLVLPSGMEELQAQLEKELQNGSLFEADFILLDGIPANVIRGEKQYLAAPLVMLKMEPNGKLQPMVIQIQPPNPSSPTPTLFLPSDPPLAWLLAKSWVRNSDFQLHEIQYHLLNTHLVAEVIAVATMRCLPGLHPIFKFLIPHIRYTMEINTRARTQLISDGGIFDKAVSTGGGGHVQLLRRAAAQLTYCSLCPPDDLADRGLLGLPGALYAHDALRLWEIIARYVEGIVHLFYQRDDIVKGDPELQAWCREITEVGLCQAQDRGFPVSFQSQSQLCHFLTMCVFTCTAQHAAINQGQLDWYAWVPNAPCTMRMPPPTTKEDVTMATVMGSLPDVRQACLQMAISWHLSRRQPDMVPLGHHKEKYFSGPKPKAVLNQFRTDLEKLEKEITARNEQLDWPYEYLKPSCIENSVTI
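Purified human 12hLO (150 nM final) was preincubated with compounds for 15 min at room temperature in 25 mM Hepes pH 7.0, 0.01% Triton X-100, then reacted with 40 uM arachidonic acid for 30 min. Hydroperoxide was detected with ferrous iron/xylenol orange.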
IMPase Li cell: IMPase inhibition in cells with lithium potentiation. CHO-M1 cells, IP1 TR-FRET (IP-One), carbachol + lithium. Potency, µM (doses to about 59.4 µM), most hits filed as inhibitors. 210,000 tested, 0.35% active. AID 1457;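 also: IP1 builds up when IMPase is blocked and the TR-FRET signal falls; nearly all actives have a fitted effect of over 50% in size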
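Test compounds were applied to CHO-M1 cells previously cultured for 16–30 h at 2000 per well. A small lithium amount accompanied them; after 30 min at 37C, IP1 was quantified by TR-FRET.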
IMPase cell inh: cell-permeable inhibitors of inositol monophosphatase (IMPase). CHO-M1 cells, IP1 accumulation, HTRF TR-FRET ratio. inhibition (IP1 accumulation), % at 46.1 µM. 120,000 tested, under 10 active. P97697; active = well fitted curve in the direction sought with a large enough effect in the signal ratio, not every such curve was filed as active; inconclusive = small, poorly fitted or top-dose-only effect, or a change in a side signal; inactive = no such curve, though single readings can be large or run the other way; the % refers to the signal ratio;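 also: cells stimulated with carbachol in lithium chloride buffer; higher means more IMPase inhibition seen as more IP1 and lower FRET ratio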
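Measured: the HTRF emission ratio (665/620 nm) plus the 620 nm donor channel, each fitted to the Hill equation to give AC50. Cells were CHO-M1 given compounds up to 46 uM and a 30 min carbachol stimulation at 37C.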
ALDH1A1 inh: blocks purified human ALDH1A1 activity. AID 1030. Purified ALDH1A1, NADH fluorescence, propionaldehyde substrate. 220,000 tested, 7.3% active. Potency, µM (doses to about 75.3 µM), hits mostly inhibitors. P00352; active = well fitted inhibition curve with a large enough effect, not every such curve was filed as active; inconclusive = small, poorly fitted or top-dose-only effect, or another doubt; inactive = no such curve, though single readings can be large or run the other way
PNC inhibitor: perinucleolar compartment assembly inhibition. PC3M PTB-GFP, PNC prevalence imaging, 16 h; hits give low values. 140,000 tested, 3.1% active. activity change (PNC), negative = inhibition, % at 10 µM. AID 2417;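 active = readout at or below -70, meaning at least 70% loss of cells showing the perinucleolar compartment, a nuclear body marking cancer cells; inconclusive = readout between -30 and a set limit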
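Compounds are pinned in duplicate onto adhered PC3M cells stably expressing GFP-tagged PTB and incubated 16 h at 37 C. Cells are then fixed, nuclei stained with Hoechst, and PNC-positive cells counted.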
HPGD block: HPGD (human) dehydrogenase inhibition. Potency, µM, actives largely listed as inhibitors. purified HPGD, NADH fluorescence kinetic, PGE2 substrate. P15428. 150,000 tested, 4.3% active; active = well fitted inhibition curve with a large enough effect, not every such curve was filed as active; inconclusive = small, poorly fitted or top-dose-only effect, or another doubt; inactive = no such curve, though single readings can be large or run the other way
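NADH formation kinetics: reaction with 30 uM PGE2 and 1 mM NAD+ (final), 20 nM enzyme, Tris-HCl pH 8 with Tween 20, after 15 min compound preincubation at room temperature. Fluorescence change, last versus first of five reads.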
Of the large screens only hits and unclear results are named; the others gave an inactive call. Unless noted, calls follow the shape of the dose curve; as a rule, active = well fitted curve in the direction sought with a large enough effect; inconclusive = small, poorly fitted or top-dose-only effect, or another doubt; inactive = no such curve, though single readings can be large; an effect the other way counts as inactive or inconclusive.

Cn1c(=O)c(CCc2ccccc2)nc2cnc(N3CCNCC3)nc21	ALDH1A1 inh inconclusive, HPGD block inconclusive (no result: IMPase cell inh, PNC inhibitor)
O=C(c1ccco1)N1CCN(C(c2ccccc2Cl)c2nnnn2Cc2ccco2)CC1 (configuration not stated)	ALDH1A1 inh 11µM
O=S1(=O)C=C(SCc2ccc(F)cc2)Nc2ccccc21	none (no result: 12-hLO inh, IMPase cell inh, PNC inhibitor, HPGD block)
CCCCOC(=O)Nc1ccc(C(=O)OC)cc1	none
CC(C)n1c(SCCCc2ccccc2)nc2c1c(=O)[nH]c(=O)n2C	ALDH1A1 inh inconclusive, HPGD block 20µM
Cc1cc(NC(=O)C(=O)NCCN2CCN(C(=O)c3cccs3)CC2)ccc1Br	PNC inhibitor -100
CCCOc1ccc(NC(=O)C2CC(=O)N3CCCN=C3S2)cc1 (configuration not stated)	ALDH1A1 inh 2.82µM
CCNC(=O)C1CN(S(=O)(=O)c2ccccc2)CCN1S(=O)(=O)c1ccccc1 (configuration not stated)	ALDH1A1 inh inconclusive
O=c1[nH]c2ccc(NC(=S)Nc3ccc(Cl)cc3Cl)cc2[nH]1	ALDH1A1 inh inconclusive
Cc1ccc(Cl)cc1N1CCN(C(=O)C2CCN(c3nnc(-n4cccc4)s3)CC2)CC1	PNC inhibitor inconclusive
Cc1nn(-c2cccc(Cl)c2)c2c1C(c1cccnc1)C(C#N)=C(N)O2 (configuration not stated)	ALDH1A1 inh 7.94µM
c1ccc(-c2nc(-c3ccccc3)c(Nc3ccc4ccccc4c3)o2)cc1	none (no result: IMPase cell inh, PNC inhibitor)
Cc1c(NC(=O)c2cc3c(s2)-c2ccccc2OC3)cccc1[N+](=O)[O-]	ALDH1A1 inh 14.1µM, PNC inhibitor inconclusive, HPGD block inconclusive
Nc1ccc2c3c(cccc13)C(=O)N(c1ccccc1)C2=O	ALDH1A1 inh 28µM (no result: 12-hLO inh, IMPase cell inh, PNC inhibitor, HPGD block)
CO	none (no result: IMPase cell inh, PNC inhibitor)
Cc1cccc(NC(=S)N(CCN(C)C)Cc2cc3cccc(C)c3[nH]c2=O)c1	PNC inhibitor -100
CCc1cc(C(=O)NNC(=S)Nc2cc(C)ccc2C)cs1	ALDH1A1 inh inconclusive
Cc1cccc(OCCn2c(SCC(N)=O)nc3ccccc32)c1	none (no result: 12-hLO inh, IMPase Li cell, ALDH1A1 inh, PNC inhibitor, HPGD block)
O=S(=O)(c1cc(Cl)cc(Cl)c1)N1CCCC1c1nc2ccccc2s1 (configuration not stated)	PNC inhibitor -100
O=C(Nc1ccc(Cl)c(C(F)(F)F)c1)C(Cc1ccccc1)NS(=O)(=O)c1ccc(Br)s1 (configuration not stated)	none (no result: 12-hLO inh, IMPase Li cell, ALDH1A1 inh, PNC inhibitor, HPGD block)
Cc1ccc(/C=N/Nc2nnc(Cc3ccccc3)c(=O)[nH]2)o1	none (no result: 12-hLO inh, IMPase cell inh, PNC inhibitor, HPGD block)
O=C(NCc1ccccc1)c1ccc(OC2CSC2)cc1	PNC inhibitor inconclusive
CC(C)CN1CCCC2(CCN(C(=O)c3cccn3C)CC2)C1	none (no result: IMPase cell inh, PNC inhibitor)
O=C(c1cc(-c2ccco2)on1)N1CCN(c2ccccc2)CC1	ALDH1A1 inh 14µM
Cc1cc(N(CCO)CCO)nc(-n2nc(C)cc2C)n1	ALDH1A1 inh 11µM
OCC1OC(O)C(O)C(O)C1O (configuration not stated)	none (no result: IMPase cell inh, PNC inhibitor)
Cc1ccc(-c2noc(CCC(=O)NCC3CCCO3)n2)cc1 (configuration not stated)	HPGD block 18µM
CCn1c(=O)c(-c2ccccc2)c(O)c2ccccc21	none
COc1ccc(C(=O)N2CCN(C(=O)COc3ccccc3)CC2)cc1OC	none (no result: 12-hLO inh, IMPase Li cell, ALDH1A1 inh, PNC inhibitor, HPGD block)
O=C(O)c1ccc2nc(-c3ccco3)c(-c3ccco3)nc2c1	ALDH1A1 inh inconclusive (no result: 12-hLO inh, IMPase cell inh, PNC inhibitor, HPGD block)
COc1cc2c(cc1NC(=O)CN1CCN(S(=O)(=O)c3ccc(C)cc3)CC1)oc1ccccc12	IMPase Li cell inconclusive, IMPase cell inh inconclusive, PNC inhibitor inconclusive, HPGD block inconclusive
Cc1ccc(-c2cc(C(=O)N/N=C/c3cccnc3)n[nH]2)o1	PNC inhibitor -106 (no result: IMPase cell inh)
C/C(Cl)=C/Cn1c(SCC(C)C)nc2c1c(=O)[nH]c(=O)n2C	IMPase cell inh inconclusive, ALDH1A1 inh inconclusive
COc1ccc(OC)c(C2C(C#N)=C(N)Oc3c2c(C)nn3-c2cccc(Cl)c2)c1 (configuration not stated)	ALDH1A1 inh inconclusive
Cc1nn(-c2ccccc2)c2c1C(c1cccs1)C(C#N)=C(N)O2 (configuration not stated)	ALDH1A1 inh 11µM, HPGD block inconclusive
CC(C)(C)C1=CC(=O)C(=O)C(C(C)(C)C)=C1	ALDH1A1 inh 2.8µM, HPGD block 4µM (no result: IMPase cell inh)
O=C(NCc1ccccc1)c1ccc(Br)cc1Br	HPGD block 3.5µM (no result: IMPase cell inh)
S=c1nc(C2CC2)[nH]c2ccccc12	IMPase Li cell inconclusive, ALDH1A1 inh 13µM, HPGD block 16µM
Cc1cc(C(F)(F)F)nn1CC(=O)NNC(=S)Nc1cccc(Cl)c1	ALDH1A1 inh 20µM
Cc1cc2nc(N)sc2cc1C	PNC inhibitor -91
CCCSC1=N/C(=C\c2ccc([N+](=O)[O-])o2)C(=O)S1	ALDH1A1 inh 14µM (no result: 12-hLO inh, IMPase cell inh, PNC inhibitor, HPGD block)
C/C(=N\Nc1ccc(Cl)cc1)c1c(O)cc(C)oc1=O	ALDH1A1 inh 7.9µM (no result: 12-hLO inh, IMPase cell inh, PNC inhibitor, HPGD block)
CCCNC(=O)c1ccc(C2SCC(=O)N2CCc2ccccc2)cc1 (configuration not stated)	HPGD block 13µM (no result: IMPase cell inh)
CCCSC1=N/C(=C\C=C\c2ccco2)C(=O)S1	12-hLO inh inconclusive, ALDH1A1 inh 28µM
CC(C)CCn1nnnc1CN1CCN(c2ccc(F)cc2)CC1	none (no result: 12-hLO inh, IMPase cell inh, PNC inhibitor, HPGD block)
Cc1ccccc1CSCCC(=O)NCCC1=CCCCC1	HPGD block 13µM
COc1ccc(CC(=O)N2CCCC(C)C2)cc1 (configuration not stated)	HPGD block 28µM
COC(=O)c1[nH]c2c(c1C)C(=O)CC(c1cccs1)C2 (configuration not stated)	PNC inhibitor -85
CCNC(=O)c1ccc(C2SCC(=O)N2CCc2ccccc2)cc1 (configuration not stated)	HPGD block 22µM (no result: IMPase cell inh)
CCN1C(=O)[C@H]2[C@H]3[C@H](O)[C@H](O)C/C(=N/O[C@@H]4O[C@@H](COC(C)=O)[C@@H](OC(C)=O)[C@@H](OC(C)=O)[C@H]4OC(C)=O)[C@@H]3CC[C@@H]2C1=O	none (no result: 12-hLO inh, IMPase Li cell, IMPase cell inh, PNC inhibitor, HPGD block)
COCC(=O)Nc1ccc(C)c(Cl)c1	IMPase Li cell inconclusive, HPGD block 14µM
CCCCCCCCCCCCCC(=O)N[C@H](C)[C@@H](O)c1ccccc1	none (no result: IMPase cell inh, PNC inhibitor)
